Experimental data from PubChem BioAssay (NCATS).
Inconclusive results are not listed. Active and inactive are the calls of the source. The call rests on the fitted dose curve; in most records, active means well fitted curve in the direction sought with a large enough effect; inconclusive means small, poorly fitted or top-dose-only effect, or another doubt; inactive means no such curve, though single readings can be large; an effect the other way counts as inactive or inconclusive.

Key:
[1] = biological target: Rap guanine nucleotide exchange factor 3 (Homo sapiens) (UniProt O95398); assay: Confirmatory qHTS for antagonist of cAMP-regulated guanine nucleotide exchange factor 3 (EPAC1) (AID 1645880); settings: EPAC1 Rap1B-BODIPY-GDP exchange, fluorescence; activity, negative = inhibition: at 115 µM (top of the series); further: nearly all actives have a fitted effect of over 55% in size; further: potency means the concentration at half of the fitted maximal effect;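 on activity, negative = inhibition: plate controls were DMSO only for no effect and full effect of the ATA control for full effect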
Method in brief: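 Nucleotide exchange uses 100 nM EPAC1, 250 nM RAP1B-BODIPY-GDP and 50 uM GDP, with compounds in a concentration-titration series. After 5 min at room temperature, fluorescence (480 nm ex/540 nm em) is read every 5 min for 30 min. Data are normalized to control ATA and DMSO.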

[2] = biological target: Rap guanine nucleotide exchange factor 3 (Homo sapiens) (UniProt O95398); assay: Confirmatory qHTS for agonist of cAMP-regulated guanine nucleotide exchange factor 3 (EPAC1) (AID 1645881); further: nearly all actives have a fitted effect of over 75% in size; further: potency means the concentration at half of the fitted maximal effect;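 on activation: EPAC1 catalysed release of BODIPY-GDP from Rap1B seen as fluorescence loss; 100% = effect of cAMP agonist control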
[3] = biological target: Rap guanine nucleotide exchange factor 4 (Homo sapiens) (UniProt Q8WZA2); assay: Confirmatory qHTS for agonist of cAMP-regulated guanine nucleotide exchange factor 4 (EPAC2) (AID 1645884);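 further: nucleotide exchange releases bodipy-GDP from Rap1 and this lowers its fluorescence; nearly all actives have a fitted effect of over 65% in size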; further: potency means the concentration at half of the fitted maximal effect; on activation: on the % scale 0 is the no-effect control and ±100 the full control effect
[4] = biological target: Rap guanine nucleotide exchange factor 3 (Homo sapiens) (UniProt O95398); assay: Counterscreen qHTS for antagonist of cAMP-regulated guanine nucleotide exchange factor 3 (EPAC1) (AID 1645888);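 further: fluorescence loss as bound BODIPY-GDP is released from Rap1B; % of control where 0% means no effect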
Method in brief: (§1)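 Measured: fluorescence of BODIPY-GDP bound to Rap1B, which falls as exchange proceeds. Conditions include 50 uM competing GDP, 5 and 30 min reads, and a later cAMP challenge for antagonist detection.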

[5] = biological target: Rap guanine nucleotide exchange factor 3 (Homo sapiens) (UniProt O95398); assay: Counterscreen qHTS for agonist of cAMP-regulated guanine nucleotide exchange factor 3 (EPAC1) (AID 1645889); further: nearly all actives have a fitted effect of over 40% in size; further: potency means the concentration at half of the fitted maximal effect; on activation: % of control where 0% means no effect
Method in brief: as §1

Chain of Rap guanine nucleotide exchange factor 4 (Homo sapiens) (Q8WZA2 whole entry, looked up): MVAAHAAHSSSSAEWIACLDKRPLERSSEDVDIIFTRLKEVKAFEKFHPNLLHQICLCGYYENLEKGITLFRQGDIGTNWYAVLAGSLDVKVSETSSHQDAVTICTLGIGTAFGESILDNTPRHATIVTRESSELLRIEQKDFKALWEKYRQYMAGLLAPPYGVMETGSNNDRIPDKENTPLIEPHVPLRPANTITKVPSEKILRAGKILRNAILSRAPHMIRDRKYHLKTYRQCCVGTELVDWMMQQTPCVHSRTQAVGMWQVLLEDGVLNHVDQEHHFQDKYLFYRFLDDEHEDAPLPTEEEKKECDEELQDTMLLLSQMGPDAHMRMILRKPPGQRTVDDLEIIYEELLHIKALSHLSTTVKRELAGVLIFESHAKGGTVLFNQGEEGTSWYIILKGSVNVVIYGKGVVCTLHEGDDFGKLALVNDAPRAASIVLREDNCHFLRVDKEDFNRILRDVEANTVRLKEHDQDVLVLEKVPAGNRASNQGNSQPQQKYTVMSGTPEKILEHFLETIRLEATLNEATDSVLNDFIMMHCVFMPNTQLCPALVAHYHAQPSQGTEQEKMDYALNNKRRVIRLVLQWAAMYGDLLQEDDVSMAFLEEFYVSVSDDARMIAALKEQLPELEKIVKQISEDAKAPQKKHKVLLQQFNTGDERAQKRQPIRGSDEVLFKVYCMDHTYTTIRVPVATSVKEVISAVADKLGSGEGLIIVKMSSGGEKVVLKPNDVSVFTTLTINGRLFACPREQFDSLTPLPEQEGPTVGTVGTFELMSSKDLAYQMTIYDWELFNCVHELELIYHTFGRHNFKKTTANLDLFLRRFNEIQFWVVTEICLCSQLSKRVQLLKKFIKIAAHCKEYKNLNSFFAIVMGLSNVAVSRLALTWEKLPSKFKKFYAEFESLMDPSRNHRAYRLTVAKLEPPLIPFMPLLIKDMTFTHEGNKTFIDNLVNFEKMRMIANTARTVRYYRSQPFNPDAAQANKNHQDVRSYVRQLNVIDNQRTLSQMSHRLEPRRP
Chain of Rap guanine nucleotide exchange factor 3 (Homo sapiens) (O95398 whole entry, looked up): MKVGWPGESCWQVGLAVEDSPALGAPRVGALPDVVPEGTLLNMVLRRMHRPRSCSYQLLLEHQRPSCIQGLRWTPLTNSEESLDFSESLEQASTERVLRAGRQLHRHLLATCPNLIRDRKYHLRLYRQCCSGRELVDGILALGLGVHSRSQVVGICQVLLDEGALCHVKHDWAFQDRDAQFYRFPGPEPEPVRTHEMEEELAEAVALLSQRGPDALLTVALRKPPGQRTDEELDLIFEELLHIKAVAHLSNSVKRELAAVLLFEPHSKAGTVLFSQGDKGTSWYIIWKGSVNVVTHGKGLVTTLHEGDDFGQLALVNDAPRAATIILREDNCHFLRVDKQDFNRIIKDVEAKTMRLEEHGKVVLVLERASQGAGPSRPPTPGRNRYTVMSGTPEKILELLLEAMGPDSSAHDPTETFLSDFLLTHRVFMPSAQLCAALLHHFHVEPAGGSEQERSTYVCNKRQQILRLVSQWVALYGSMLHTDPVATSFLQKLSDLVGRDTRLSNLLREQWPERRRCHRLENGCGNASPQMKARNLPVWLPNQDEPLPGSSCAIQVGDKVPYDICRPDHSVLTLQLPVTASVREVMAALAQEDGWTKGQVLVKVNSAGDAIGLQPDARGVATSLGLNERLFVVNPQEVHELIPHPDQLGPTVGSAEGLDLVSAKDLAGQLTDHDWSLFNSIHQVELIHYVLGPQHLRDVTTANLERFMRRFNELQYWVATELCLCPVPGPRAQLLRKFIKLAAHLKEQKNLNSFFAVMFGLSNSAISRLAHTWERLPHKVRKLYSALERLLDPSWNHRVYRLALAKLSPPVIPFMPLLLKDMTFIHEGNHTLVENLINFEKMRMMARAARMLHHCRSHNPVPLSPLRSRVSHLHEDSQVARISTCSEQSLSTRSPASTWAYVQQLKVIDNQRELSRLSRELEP

COc1ccc(-n2nnnc2C(c2ccccc2OC(F)(F)F)N2CCN(C/C=C/c3ccccc3)CC2)cc1 (stereo not given)
inactive: Potency [1] | Potency [2] | Potency [3] | Potency [4] | Potency [5]

Cc1ccc(NS(=O)(=O)c2cccs2)cc1S(=O)(=O)N1CCCCCC1
inactive: Potency [1] | Potency [2] | Potency [3] | Potency [4] | Potency [5]

Cc1ccc(C)c(N2CCN(C(=O)CCCn3c(=O)c4cccn4c4cccnc43)CC2)c1
active: Potency [5] 0.0089 µM
inactive: Potency [1] | Potency [2] | activation [3] 6.05% [at 17.1 µM, percent relative to cAMP agonist control] | activity change, negative = inhibition [4] -21.9% [at 30.8 µM]

O=C1c2ccccc2S(=O)(=O)c2cc(N3CCC(C(=O)N4CCCCC4)CC3)ccc21
active: Potency [2] 89.1 µM | Potency [3] 100 µM | Potency [5] 56.2 µM
inactive: Potency [1] | Potency [4]

O=S(=O)(O)c1cc(O)c2cc(Nc3ccccc3)ccc2c1
active: Potency [1] 37.9 µM
inactive: Potency [2] | Potency [3] | Potency [4] | Potency [5]

COc1cc(/C=C2\SC(=S)N(NC(=O)c3ccc(O)cc3)C2=O)ccc1O
active: Potency [1] 75.7 µM
inactive: Potency [2] | Potency [3] | Potency [4] | Potency [5]

c1ccc(C(c2ccccc2)c2ccn[nH]2)cc1
inactive: Potency [1] | Potency [2] | activation [3] 1.43% [at 17.1 µM, percent relative to cAMP agonist control] | activity change, negative = inhibition [4] -9.38% [at 30.8 µM] | activation [5] 11.3% [at 30.8 µM]

COc1ccc(N(C(=O)c2snc(C(N)=O)c2N)C(C(=O)NC2CCCC2)c2cccs2)cc1OC (stereo not given)
active: Potency [1] 33.8 µM
inactive: Potency [2] | Potency [3] | Potency [4] | Potency [5]

CC(C)(C)c1ccc(OCC(=O)Nc2ccc(C(=O)Nc3ccccc3C(=O)O)cc2)cc1
inactive: Potency [2] | Potency [3] | Potency [4] | Potency [5]
active: Potency [1] 75.7 µM

CC(=NNC(=O)c1ccncc1)c1ccc2ccccc2c1O
inactive: Potency [1] | Potency [4]
active: Potency [2] 100 µM | Potency [3] 112 µM | Potency [5] 39.8 µM

C=CCn1c(SC(F)F)nc2scc(-c3ccco3)c2c1=O
inactive: Potency [1] | Potency [2] | Potency [3] | Potency [4] | Potency [5]

Cc1cc(C(=O)c2ccc3ccccc3c2)c(C)o1
inactive: Potency [1] | Potency [2] | Potency [3] | Potency [4] | Potency [5]

N#C/C(=C/c1ccc(N2CCCCC2)o1)C(=O)Nc1ccc(Cl)cc1
active: Potency [2] 17.8 µM | Potency [3] 100 µM | Potency [5] 12.6 µM
inactive: Potency [1] | Potency [4]

O=c1ccc(-c2ccccc2)nn1Cc1ccc(Cl)cc1
inactive: Potency [1] | Potency [2] | Potency [3] | Potency [4] | Potency [5]

Cc1ccc(-c2noc(CSc3nnnn3C3CCCCC3)n2)cc1
inactive: Potency [1] | Potency [2] | Potency [3] | Potency [4] | Potency [5]

CC(C1CC1)N(C(=O)NC1CCS(=O)(=O)C1)c1ccccc1 (stereo not given)
inactive: Potency [1] | Potency [2] | Potency [3] | Potency [4] | Potency [5]

COc1ccc(-c2csc3ncn(-c4ccc(C)cc4)c(=O)c23)cc1OC
inactive: Potency [1] | Potency [2] | Potency [3] | Potency [4] | Potency [5]

CS(=O)(=O)c1ccc2c(c1)SC1=NC(=O)/C(=C/c3ccco3)C(=N)N12
inactive: Potency [2] | Potency [3] | Potency [4] | Potency [5]
active: Potency [1] 12 µM

COCCn1c(SCc2ccccc2F)nc2ccccc2c1=O
inactive: Potency [1] | Potency [2] | activation [3] 4.59% [at 17.1 µM, percent relative to cAMP agonist control] | activity change, negative = inhibition [4] -6.24% [at 30.8 µM] | activation [5] 12.3% [at 30.8 µM]

O=C(/C=C/c1ccco1)N1CCCC(c2ccccc2)C1 (stereo not given)
inactive: Potency [2] | Potency [3] | Potency [4] | Potency [5]
active: Potency [1] 67.5 µM

Cc1onc(-c2ccccc2)c1C(=O)N1CCc2ccccc21
inactive: Potency [1] | Potency [2] | activation [3] 1.91% [at 17.1 µM, percent relative to cAMP agonist control] | activity change, negative = inhibition [4] -17.7% [at 30.8 µM] | activation [5] 18.4% [at 30.8 µM]

CC(=O)c1cc(C#N)c(N(C)Cc2ccccc2)nc1C
inactive: Potency [1] | Potency [2] | activation [3] 0.456% [at 17.1 µM, percent relative to cAMP agonist control] | activity change, negative = inhibition [4] -7.5% [at 30.8 µM] | activation [5] 0.131% [at 30.8 µM]

CC(=O)c1c(-c2ccccc2)c2cc(Cl)ccc2n(C)c1=O
inactive: Potency [1] | Potency [2] | activation [3] -9.72% [at 17.1 µM, percent relative to cAMP agonist control] | activity change, negative = inhibition [4] -1.67% [at 30.8 µM] | activation [5] 9.36% [at 30.8 µM]

O=C1CCc2cc(S(=O)(=O)NCc3ccc(F)cc3)cc3c2N1CC3
inactive: Potency [1] | Potency [2] | Potency [3] | Potency [4] | Potency [5]

O=C(O)C1=CC[C@@H](c2ccc(Cl)cc2)N(S(=O)(=O)c2ccc(Cl)cc2)[C@H]1c1ccc(Br)cc1
active: Potency [1] 75.7 µM
inactive: Potency [2] | Potency [3] | Potency [4] | Potency [5]

O=[N+]([O-])c1cc(/C=N/O)ccc1Oc1ccccc1Cl
inactive: Potency [1] | Potency [2] | Potency [3] | Potency [4] | Potency [5]

CCOC(=O)c1c(-c2ccccc2)oc2ccc(OCC)cc12
inactive: Potency [1] | Potency [2] | Potency [3] | Potency [4] | Potency [5]

Cc1ccc(-c2ccccc2C2=CC(=O)CC(C)(C)C2=O)cc1
inactive: Potency [1] | Potency [2] | activation [3] -2.04% [at 17.1 µM, percent relative to cAMP agonist control] | activity change, negative = inhibition [4] 11.7% [at 30.8 µM] | activation [5] 11.7% [at 30.8 µM]

CNC(=O)c1ccc2snnc2c1
inactive: Potency [1] | Potency [2] | Potency [3] | Potency [4] | Potency [5]

Cc1c(Cl)cccc1NC(=O)Nc1cccnc1
inactive: Potency [1] | Potency [2] | Potency [3] | Potency [4] | Potency [5]

O=S1(=O)[C@H]2CC3O[C@]2(C[C@@H]3c2ccc(F)cc2)CN1Cc1ccc(Cl)cc1
inactive: Potency [1] | Potency [2] | Potency [3] | Potency [4] | Potency [5]

Cc1ccc2oc(C(=O)N(Cc3ccc(N(C)C)cc3)CC3CCCO3)c(C)c2c1 (stereo not given)
inactive: Potency [1] | Potency [2] | Potency [3] | Potency [4] | Potency [5]

Cc1ccc(N2CC(c3nc4ccccc4[nH]3)CC2=O)c(C)c1 (stereo not given)
inactive: Potency [1] | Potency [2] | Potency [3] | Potency [4] | Potency [5]

COc1ccccc1Oc1ncnc2c1oc1ccccc12
inactive: Potency [1] | Potency [2] | activation [3] -4.43% [at 17.1 µM, percent relative to cAMP agonist control] | activity change, negative = inhibition [4] 7.03% [at 30.8 µM] | activation [5] 5.04% [at 30.8 µM]

COc1ccc(C2N(c3ccc(Cl)cc3)N=C(C(C)=O)N(C)N2C(C)=O)cc1 (stereo not given)
inactive: Potency [1] | Potency [2] | activation [3] 11.9% [at 17.1 µM, percent relative to cAMP agonist control] | activity change, negative = inhibition [4] -11.6% [at 30.8 µM] | activation [5] 29.6% [at 30.8 µM]

CCC(=O)N1N=C(c2ccc(Cl)cc2)CC1c1ccco1 (stereo not given)
inactive: Potency [1] | Potency [2] | Potency [3] | Potency [4] | Potency [5]
